# An excerpt weighted towards active compounds, which were near 15% of everything screened.
# RORg inh = ROR gamma (mouse) transcription inhibition | 310,000 compounds, 5.4% hits | Drosophila S2 Gal4-RORgamma UAS-luciferase reporter, 20 h | AID 2551 | P51450 | Potency, µM (titrated, usually from 53.6 µM), for inactives: at the highest dose activity change, negative = inhibition, actives largely listed as inhibitors; also: nearly all actives have a fitted effect of over 60% in size
#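 Drosophila S2 cells stably expressing Gal4-DBD/mouse RORγ fusion under metallothionein promoter plus UAS-luciferase; compound 1 h, then 700 uM CuSO4 induction for 20 h at ambient temperature; inhibition read as reduced luminescence.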
# VP16 counter = Gal4-VP16 reporter inhibition counter-screen; Drosophila S2 Gal4-VP16 UAS-luciferase, luminescence, 20 h; Potency, µM (doses to about 53.6 µM), without a hit: at the top dose activity, negative = inhibition, most hits filed as inhibitors; 310,000 compounds, 3.5% hits;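 also: Gal4-VP16 expression switched on by copper sulfate through the metallothionein promoter; nearly all actives have a fitted effect of over 50% in size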
# ALOX12 inh = inhibitors of human 12S-lipoxygenase ALOX12; 580,000 compounds, 1.1% hits; purified 12hLO, xylenol orange hydroperoxide absorbance; AID 1671190; Potency, µM (top dose mostly 108 µM), for inactives: top-dose activity change, negative = inhibition, most hits filed as inhibitors
# Target sequence (P18054 whole entry, looked up): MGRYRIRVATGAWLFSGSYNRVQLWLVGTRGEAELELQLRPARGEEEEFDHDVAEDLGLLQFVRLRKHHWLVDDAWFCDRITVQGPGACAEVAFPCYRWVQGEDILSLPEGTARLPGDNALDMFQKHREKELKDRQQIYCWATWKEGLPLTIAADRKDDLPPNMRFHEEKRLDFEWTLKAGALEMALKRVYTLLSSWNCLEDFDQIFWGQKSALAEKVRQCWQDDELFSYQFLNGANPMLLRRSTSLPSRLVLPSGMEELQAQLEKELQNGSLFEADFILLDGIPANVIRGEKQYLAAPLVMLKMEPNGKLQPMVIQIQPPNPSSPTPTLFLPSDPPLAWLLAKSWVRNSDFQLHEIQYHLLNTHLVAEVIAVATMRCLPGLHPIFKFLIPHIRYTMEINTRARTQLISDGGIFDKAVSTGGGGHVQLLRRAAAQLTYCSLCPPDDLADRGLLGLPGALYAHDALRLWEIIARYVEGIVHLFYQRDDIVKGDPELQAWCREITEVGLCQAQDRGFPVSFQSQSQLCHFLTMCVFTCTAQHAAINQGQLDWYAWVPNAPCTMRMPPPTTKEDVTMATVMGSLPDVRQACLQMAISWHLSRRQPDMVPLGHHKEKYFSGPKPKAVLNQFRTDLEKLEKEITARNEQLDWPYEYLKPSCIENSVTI
#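 Purified human 12hLO at 150 nM in 25 mM Hepes, 0.01% Triton X-100, pH 7.0, preincubated 15 min at room temperature with compound. Reaction started with 40 uM arachidonic acid, 30 min at room temperature. Hydroperoxide measured by Fe-xylenol orange, 573/405 nm absorbance ratio.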
# DT40 TDP1 CPT = DT40-hTDP1 cell growth loss with CPT | AID 686979 | Potency, µM (doses to about 46.2 µM), without a hit: at the top dose activity change, negative = growth inhibition, actives largely listed as inhibitors | 420,000 compounds, 12% hits | chicken DT40 Tdp1-/-;hTDP1 cells + 20 nM CPT, ATP luminescence, 48 h; also: nearly all actives have a fitted effect of over 55% in size
#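 Chicken DT40 Tdp1-/- cells complemented with human TDP1, 400 cells/well, exposed to compounds plus 20 nM camptothecin for at least 48 h at 37 C; viability read as ATP content by CellTiter-Glo luminescence.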
# DT40 TDP1 no CPT = qHTS for Inhibitors of human tyrosyl-DNA phosphodiesterase 1 (TDP1): qHTS in cells in absence of CPT; DT40 Tdp1-/- hTDP1 cells, no CPT, ATP luminescence, 48 h; Potency, µM (titrated, usually from 46.2 µM), for the others: top-dose activity change, negative = growth inhibition, usual class: inhibitors; 420,000 compounds, 15% hits; AID 686978, 2013; also: nearly all actives have a fitted effect of over 55% in size
#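 Readout: luminescence from CellTiter-Glo after 30 min in the dark at RT. Cells: DT40 Tdp1-/- with stable hTDP1, 400/well. Exposure: compounds alone, ≥48 hr, 37 °C.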
# ELG1 DNA repair = ELG1-dependent DNA repair inhibition. AID 504467. HEK293T ELG1-luciferase reporter, luminescence, 16 h; DNA damage induced by 5-fluorouridine. 330,000 compounds, 2.3% hits. Potency, µM (titrated, usually from 46.1 µM), inactives show at the highest dose activity change, negative = inhibition, hits mostly inhibitors; also: nearly all actives have a fitted effect of over 55% in size
#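 Cells (2,000 per well) received 5-fluorouridine plus test compound or DMSO and were incubated 16 hr at 37 °C, 5% CO2. Luciferase activity was read by luminescence 30 min after ONE-Glo addition; signal suppression marked inhibition of damage-induced ELG1 function.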
# The depositor's hits bear a star; ? = inconclusive; . = not tested or not shown; ! = a repeat was not active; [ ] = another dose, or the depositor's remark. Calls follow the shape of the dose curve; as a rule, active = well fitted curve in the direction sought with a large enough effect; inconclusive = small, poorly fitted or top-dose-only effect, or another doubt; inactive = no such curve, though single readings can be large; an effect the other way counts as inactive or inconclusive. % is scaled to controls: 0 for no effect and ±100 for the full control effect; potency is read from the fitted curve at half-maximal effect.
SMILES,RORg inh,VP16 counter,ALOX12 inh,DT40 TDP1 CPT,DT40 TDP1 no CPT,ELG1 DNA repair
CC(C)NC(=O)NC[C@H]1C[C@@H]2CCN1C[C@@H]2CN1CCN(c2ccccn2)CC1,.,.,37%[176 µM],.,.,.
CCOC(=O)c1cnc2c(ccc3ccccc32)c1Nc1ccc(N(C)C)cc1,.,.,?,15µM*,?,.
CN1c2ccc([N+](=O)[O-])cc2CC2(C(=O)NC(=O)N(c3ccccc3)C2=O)C1c1ccccc1 (stereo unspecified),3%,-5%,-29%,13µM*,18µM*,-26%
COC(=O)C1=C(c2ccc(-c3ccccc3)c(F)c2)C[C@@H]2CC[C@H]1N2C(=O)NCc1ccco1,.,.,-14%,7.3µM*,6.5µM*,?
Cc1cc(OCCCC(=O)NCc2cccs2)ccc1Cl,22%,13%,1%,1%,-27%,-1%
C[C@H](CO)N1C[C@H](C)[C@@H](CN(C)S(=O)(=O)c2cccs2)Oc2ccc(NC(=O)Nc3ccc4c(c3)OCO4)cc2C1=O,.,.,?,21µM*,18µM*,?
CN(C(=O)CCN1C(=O)/C(=C/c2ccc(F)cc2)SC1=S)C1CCS(=O)(=O)C1 (stereo unspecified),.,.,-12%,21µM*,21µM*,.
COc1ccc(-c2noc(=O)n2Cc2cc(C)ccc2C)cc1,4%,2%,-4%,?,23µM*,?
CCOc1ccc(S(=O)(=O)N(CC(=O)NCc2ccccc2OC)c2ccccc2)cc1,.,.,-17%,15µM*,16µM*,.
Cc1cc(C)c(-c2csc(NC(=O)COC(=O)c3ccc4c(c3)OCO4)n2)c(C)c1,3%,6%,-6%,?,26µM*,0%
COCCN1CCC(N2CCN(C(=O)Cc3c(F)cccc3Cl)CC2)C1=O (stereo unspecified),.,.,81%,.,.,.
COC(=O)[C@H](Cc1ccccc1)N(Cc1ccccc1)S(=O)(=O)N(Cc1ccccc1)[C@@H](Cc1ccccc1)C(=O)OC,.,.,-5%,23µM*,12µM*,?
CN1CCN2C(=O)N(C3CCOCC3)C[C@H]2C1,.,.,-4%[176 µM],.,.,.
Cc1ccccc1NC(=O)CCl,-3%,7%,8%,18µM*,23µM*,-26%
CC(C)[C@H](CO)Nc1nc(Nc2cccc(Cl)c2)c2ncn(C(C)C)c2n1,14µM*,0%,-5%[57.4 µM],9.4µM*,9.4µM*,.
CCOc1ccc(-c2cn3c(n2)sc2cc(C(=O)N4CCCC(C)C4)ccc23)cc1 (stereo unspecified),.,.,-9%,10µM*,6.5µM*,.
O=C(COc1ccc(F)cc1)N1CCN(CCc2ccncc2)CC1,.,.,-9%,.,.,.
Cc1cc2c(N3CCC(N4C[C@@H]5CCN[C@@H]5C4)CC3)ncnc2s1,.,.,13%,.,.,.
C#C[C@H]1CN2CC[C@H]1C[C@@H]2CNCc1ccc(N(C)C)cc1,.,.,53%[176 µM],.,.,.
COc1ccc(-c2cc3c(cn2)CN(C)CCN3)cn1,.,.,-4%[176 µM],.,.,.
CSc1cc(-c2ccccc2)n(Cc2c(Cl)cccc2Cl)c(=O)c1C#N,1%,-4%,26%,4.6µM*,3.3µM*,?
CCN1CCCC1CNC(=O)C(O)(c1ccccc1)c1ccccc1 (stereo unspecified),.,.,1%[22.9 µM],.,.,.
C=C(C)[C@@H]1CC[C@]2(C(=O)O)CC[C@]3(C)C(CCC4[C@@]5(C)CC[C@H](O)C(C)(C)C5CC[C@]43C)C12 (stereo partly specified),3.2µM*,-6%,9%,6.5µM*,7.3µM*,3%
COc1ccc(CN2CCN(C(=O)Cc3ccccc3)CC2)cc1Br,20%,-12%,0.63µM*,-19%,-10%,-18%
CCC(CO)(C(=O)OC1C[N+]2(C)CCC1CC2)c1ccccc1 (stereo unspecified),-6%,0%[10 µM],45µM*,-4%,-4%,-4%
SMILES,RORg inh,VP16 counter,ALOX12 inh,DT40 TDP1 CPT,DT40 TDP1 no CPT,ELG1 DNA repair
Cc1ccc(C(O)(c2ccc(C)c(C)c2)C2CN3CCC2CC3)cc1C (stereo unspecified),?,-15%,?,3.7µM*,2.3µM*,-20%
NS(=O)(=O)c1ccc(CCNc2ccn3nc(-c4cccc(C(F)(F)F)c4)cc3n2)cc1,.,.,0%,?,?,.
Cc1n[nH]c(C)c1CCCCOc1ccc([N+](=O)[O-])cc1,37%,?,-16%,15µM*,?,9%
CCCCCc1nc2ccccc2c(=O)n1-c1ccccc1[N+](=O)[O-],37%,11%,-12%,?,16µM*,5%
CCOc1cc2[nH]c(=S)n(CCCC(=O)N3CCC4(CC3)OCCO4)c(=O)c2cc1OCC,?,20µM*,0%,-3%,-34%,-15%
CCOc1ccc(S(=O)(=O)N(CC(=O)NCCc2ccc(OC)c(OC)c2)c2ccccc2)cc1,.,.,-8%,?,?,.
O=C1CN=C(c2cccc(Br)c2)c2cc(Br)ccc2N1,-4%,-8%,?,-4%,16µM*,?
C=CCOC(=O)COc1cc(C)cc2oc(=O)c3c(c12)CCC3,-17%,-11%,-8%,-6%,-7%,?
COCC(=O)NC[C@H]1C[C@@H]2CCN1C[C@@H]2CN1CCc2ccccc2C1,.,.,-1%[176 µM],.,.,.
CC(Cc1ccccc1)NCCC(=O)NC(C)Cc1ccccc1 (stereo unspecified),0%,-2%,68%,?,?,-2%
O=[S+]1([O-])NCC2(CCN(Cc3ccoc3)C2)Oc2ncccc21 (stereo unspecified),.,.,0%[6.33 µM],.,.,.
COC(=O)C1=C(c2c(C)noc2C)C[C@@H]2CC[C@H]1N2C(=O)NCc1ccc(C(F)(F)F)cc1,.,.,-4%,?,?,17%
